Laboratory results taken from PubChem BioAssay (Tox21).
Inconclusive results are not listed. Activity calls are given as the source filed them. Unless noted, calls come from the whole dose curve; as a rule, active = well fitted curve in the direction sought with a large enough effect in the repeat runs; inconclusive = weak or mixed curves; inactive = no such curve, though single readings can be large; an effect the other way counts as inactive or inconclusive.

Legend:
[1] = qHTS assay to identify small molecule agonists of the estrogen receptor alpha (ER-alpha) signaling pathway in the presence of an antagonist - cell viability counter screen (AID 1259386);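 note: series mostly up to about 92 µM; cells exposed to compounds for 22 h at 37 °C before the viability read; nearly all actives have a fitted effect of over 30% in size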
Summary of the method: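 The test measures whether compounds kill ER-alpha reporter cells (VM7Luc4E2) under antagonist co-treatment (ICI-182,780, 10.0nM). Fluorescence from CellTiter-Fluor is read after a 22hr exposure.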

[2] = target: Progesterone receptor (Homo sapiens) (UniProt P06401); assay: qHTS assay to identify small molecule agonists of the progesterone receptor (PR) signaling pathway (AID 1346784; calls by dose curve; note: nearly all actives have a fitted effect of over 30% in size)
Summary of the method: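 Compounds were tested for PR agonism in HEK 293T cells bearing a beta-lactamase gene under UAS control. Treatment lasted 16 hr at 37C; signal came from fluorescence of a FRET substrate.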

[3] = target: Progesterone receptor (Homo sapiens) (UniProt P06401); assay: qHTS assay to identify small molecule antagonists of the progesterone receptor (PR) signaling pathway (AID 1346795; active = well fitted inhibition curve with a large enough effect in the signal ratio in the repeat runs, not every such curve was filed as active; the % refers to the signal ratio; note: potency is the fitted concentration of half-maximal effect)
Summary of the method: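 In HEK293T cells bearing the PR-UAS-bla reporter, compound effects on promegestone-driven (1 nM) beta-lactamase expression are assessed after 16 hr using a fluorescent FRET substrate incubated 2 hr at room temperature.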

[4] = qHTS assay to identify small molecule antagonists of the progesterone receptor (PR) signaling pathway - cell viability counter screen (AID 1346798); note: series mostly up to about 92 µM; nearly all actives have a fitted effect of over 50% in size
Summary of the method: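 Following a 4 hr attachment, PR-UAS-bla HEK293T cells in charcoal-stripped FBS medium were exposed to compounds with R5020 for 16 hr; CellTiter-Glo was added and luminescence read after 30 min at room temperature.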

[5] = qHTS assay to identify small molecule agonists of the progesterone receptor (PR) signaling pathway - cell viability counter screen (AID 1346799; calls by dose curve; note: nearly all actives have a fitted effect of over 45% in size)
Summary of the method: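 Here, 3,000 PR-UAS-bla HEK293T cells per well were treated with compounds for 16 hr after a 6 hr preincubation at 37C and 5% CO2; cell viability is the CellTiter-Glo luminescence signal.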

[6] = qHTS assay to identify small molecule antagonists of the TGF-beta/Smad signaling pathway - cell viability counter screen (AID 1346824); note: nearly all actives have a fitted effect of over 50% in size
Summary of the method: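 SBE-bla HEK 293T cells, incubated overnight, then compound plus 0.25 ng/mL TGF-beta1 (stock added) for 5 hr at 37 C. Viability was read in the same wells by CellTiter-Glo luminescence after 30 min at room temperature.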

[7] = qHTS assay to identify small molecule agonists of the TGF-beta/Smad signaling pathway - cell viability counter screen (AID 1346829); note: top concentration of the series differs between compounds; nearly all actives have a fitted effect of over 45% in size
Summary of the method: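 HEK 293T SBE-bla line, 5 hr compound exposure at 37 C, multiplexed CellTiter-Glo viability read by luminescence.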

[8] = target: Thyrotropin-releasing hormone receptor (Homo sapiens) (UniProt P34981); assay: qHTS assay to identify small molecule antagonists of the thyrotropin-releasing hormone receptor (TRHR) signaling pathway (AID 1346877; active = well fitted inhibition curve with a large enough effect in the repeat runs, not every such curve was filed as active; note: series mostly up to about 51 µM)
Summary of the method: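 Overnight-plated (18 h, 37 °C) HEK293 cells expressing TRHR were dye-loaded 2 h, treated with compound, then stimulated with TRH at 1 nM final. Fluorescence intensity was captured every second for 3 min.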

[9] = target: Thyrotropin-releasing hormone receptor (Homo sapiens) (UniProt P34981); assay: qHTS assay to identify small molecule agonists of the thyrotropin-releasing hormone receptor (TRHR) signaling pathway (AID 1346891; calls by dose curve; note: series mostly up to about 58 µM)
Summary of the method: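 Screening of agonists relied on calcium signalling in HEK293 cells expressing human TRHR: dye loading 2 h at 37 °C preceded compound addition and a 3-min fluorescence time course.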

[10] = Human pregnane X receptor (PXR) small molecule agonists, qHTS cell viability counter screen (AID 1346977); note: nearly all actives have a fitted effect of over 50% in size
Summary of the method: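 Tox21 qHTS format; PXR-Luc HepG2, 2,000/well, charcoal-stripped FBS 5%. Cpd exposure 24hr. Read: CellTiter-Fluor fluorescence, multiplexed with luciferase.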

[11] = Caspase-3/7 induction in HepG2 cells by small molecules, qHTS assay (AID 1346978); note: nearly all actives have a fitted effect of over 15% in size; note: potency is the fitted concentration of half-maximal effect
Summary of the method: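 Wild-type HepG2 cells, 2,000/well, settled 5 hr at 37 C and 5% CO2, then compound-treated for 17 hr; caspase-3/7 activity read by luminescent Caspase-Glo 3/7 after 30 min at room temperature.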

[12] = Caspase-3/7 induction in CHO-K1 cells by small molecules, qHTS assay (AID 1346980); note: nearly all actives have a fitted effect of over 15% in size
Summary of the method: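 Wild-type CHO-K1 cells exposed to compounds for 17hr at 37 C, 5% CO2. Caspase-3/7 activity then measured by Caspase-Glo 3/7 luminescence after 30min at room temperature.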

[13] = Caspase-3/7 induction in HepG2 cells by small molecules, qHTS cell viability counter screen (AID 1346981); note: series mostly up to about 92 µM; nearly all actives have a fitted effect of over 30% in size
Summary of the method: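 Treatment of HepG2 cells with DMSO-delivered compounds ran 16 hr at 37 C following a 5-hr pre-incubation of 2,000 cells/well. CellTiter-Fluor fluorescence, read after 1 hr, served as the viability measure in a qHTS format.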

[14] = target: Nuclear receptor subfamily 1 group I member 2 (Homo sapiens) (UniProt O75469); assay: Human pregnane X receptor (PXR) small molecule agonists, qHTS assay (AID 1346982); note: nearly all actives have a fitted effect of over 35% in size
Summary of the method: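 Stable HepG2 line reporting PXR-mediated CYP3A4 expression via luciferase. Treatment: 24 hr with compounds in DMSO at 37 C. Detection: ONE-Glo luminescence.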

[15] = target: Nuclear receptor subfamily 1 group I member 2 (Rattus norvegicus) (UniProt Q9R1A7); assay: Rat pregnane X receptor (rPXR) activation by small molecules, qHTS assay (AID 1346983); conditions: rPXR luciferase reporter cells, One-Glo luminescence, 24 h; max activation: hits give high values; note: nearly all actives have a fitted effect of over 20% in size
Summary of the method: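 Cell-based rPXR activation assay: rPXR cells, 2,000 per well, rested 5hr at 37 C, then exposed to compounds in DMSO for 24 hr at 37 C. Luciferase activity read by One-Glo luminescence after 30 min at room temperature.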

[16] = qHTS assay to identify small molecule agonists of the TGF-beta/Smad signaling pathway (AID 1346859; active = well fitted activation curve with a large enough effect in the signal ratio in the repeat runs, not every such curve was filed as active; the % refers to the signal ratio; note: series mostly up to about 77 µM)
Summary of the method: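 Each well held 4,000 SBE-bla HEK 293T cells incubated overnight before compound addition; 5 hr later the cleavable FRET substrate went on for 2 hr at room temperature, and fluorescence was read at two emissions.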

[17] = Caspase-3/7 induction in CHO-K1 cells by small molecules, qHTS cell viability counter screen (AID 1346979); note: nearly all actives have a fitted effect of over 35% in size; note: potency is the fitted concentration of half-maximal effect
Summary of the method: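 CellTiter-Fluor viability check, qHTS format: wild-type CHO-K1, 16hr compound treatment, 1hr reagent incubation, fluorescence read.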

[18] = target: Cytochrome P450 2D6 (Homo sapiens) (UniProt P10635); assay: Cytochrome P450 Family 2 Subfamily D Member 6 (CYP2D6) small molecule antagonists: luciferase reporter qHTS assay (AID 1671196); note: series mostly up to about 120 µM; nearly all actives have a fitted effect of over 50% in size
Summary of the method: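 Chemicals tested for interference with CYP2D6 activity; proluciferin substrate, NADPH regeneration, 1 h at room temperature, luminescent detection.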
% is set by controls: 0 for no effect and ±100 for the full control effect.

Cytochrome P450 2D6 (Homo sapiens), sequence (P10635 whole entry, looked up): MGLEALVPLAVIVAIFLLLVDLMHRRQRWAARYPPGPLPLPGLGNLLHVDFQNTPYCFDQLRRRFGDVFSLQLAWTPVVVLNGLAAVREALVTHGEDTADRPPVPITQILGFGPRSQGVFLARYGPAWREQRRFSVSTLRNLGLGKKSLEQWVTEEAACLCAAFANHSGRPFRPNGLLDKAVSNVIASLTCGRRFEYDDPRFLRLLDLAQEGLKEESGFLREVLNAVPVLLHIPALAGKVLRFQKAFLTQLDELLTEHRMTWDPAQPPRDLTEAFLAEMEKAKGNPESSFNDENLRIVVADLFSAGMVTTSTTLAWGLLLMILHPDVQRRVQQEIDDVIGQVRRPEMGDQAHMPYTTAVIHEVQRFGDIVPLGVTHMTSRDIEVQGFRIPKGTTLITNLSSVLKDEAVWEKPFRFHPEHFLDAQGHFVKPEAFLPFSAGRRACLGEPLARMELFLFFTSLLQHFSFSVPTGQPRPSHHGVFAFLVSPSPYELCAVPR
Progesterone receptor (Homo sapiens), sequence (P06401 whole entry, looked up): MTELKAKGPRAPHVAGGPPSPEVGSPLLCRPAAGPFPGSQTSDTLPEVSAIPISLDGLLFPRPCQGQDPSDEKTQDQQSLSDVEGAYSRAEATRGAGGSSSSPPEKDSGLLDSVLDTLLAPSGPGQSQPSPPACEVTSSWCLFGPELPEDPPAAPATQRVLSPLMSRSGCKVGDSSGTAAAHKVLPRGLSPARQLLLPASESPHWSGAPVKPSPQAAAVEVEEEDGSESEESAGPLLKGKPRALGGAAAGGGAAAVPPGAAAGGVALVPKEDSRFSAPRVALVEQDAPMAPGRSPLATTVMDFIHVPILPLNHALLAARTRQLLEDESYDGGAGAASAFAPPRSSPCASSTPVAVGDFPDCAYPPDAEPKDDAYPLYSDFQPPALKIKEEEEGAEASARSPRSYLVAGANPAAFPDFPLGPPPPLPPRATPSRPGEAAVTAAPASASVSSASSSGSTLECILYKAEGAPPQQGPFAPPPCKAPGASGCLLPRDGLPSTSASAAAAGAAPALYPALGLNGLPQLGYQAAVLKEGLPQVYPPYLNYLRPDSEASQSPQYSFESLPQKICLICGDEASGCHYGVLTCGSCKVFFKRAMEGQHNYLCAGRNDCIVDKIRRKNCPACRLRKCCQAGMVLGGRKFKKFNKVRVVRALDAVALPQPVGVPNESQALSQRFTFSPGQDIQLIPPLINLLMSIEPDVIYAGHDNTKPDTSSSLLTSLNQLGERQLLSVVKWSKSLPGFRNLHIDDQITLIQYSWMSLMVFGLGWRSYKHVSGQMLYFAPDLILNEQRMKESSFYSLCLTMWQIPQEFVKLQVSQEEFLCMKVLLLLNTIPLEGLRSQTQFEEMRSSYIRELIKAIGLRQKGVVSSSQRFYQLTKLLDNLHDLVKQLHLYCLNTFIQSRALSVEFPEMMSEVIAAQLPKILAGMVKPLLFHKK
Nuclear receptor subfamily 1 group I member 2 (Homo sapiens), sequence (O75469 whole entry, looked up): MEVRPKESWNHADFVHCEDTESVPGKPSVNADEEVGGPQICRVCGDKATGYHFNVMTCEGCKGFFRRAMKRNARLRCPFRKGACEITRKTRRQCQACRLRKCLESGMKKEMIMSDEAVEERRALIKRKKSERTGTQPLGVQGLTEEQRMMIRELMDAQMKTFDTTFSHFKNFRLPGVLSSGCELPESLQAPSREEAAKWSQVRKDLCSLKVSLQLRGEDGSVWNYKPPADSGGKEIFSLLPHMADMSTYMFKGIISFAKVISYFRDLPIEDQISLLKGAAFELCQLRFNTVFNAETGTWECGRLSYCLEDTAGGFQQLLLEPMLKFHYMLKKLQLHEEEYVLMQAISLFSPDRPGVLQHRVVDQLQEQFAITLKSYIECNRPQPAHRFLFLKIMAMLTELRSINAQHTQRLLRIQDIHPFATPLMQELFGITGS
Thyrotropin-releasing hormone receptor (Homo sapiens), sequence (P34981 whole entry, looked up): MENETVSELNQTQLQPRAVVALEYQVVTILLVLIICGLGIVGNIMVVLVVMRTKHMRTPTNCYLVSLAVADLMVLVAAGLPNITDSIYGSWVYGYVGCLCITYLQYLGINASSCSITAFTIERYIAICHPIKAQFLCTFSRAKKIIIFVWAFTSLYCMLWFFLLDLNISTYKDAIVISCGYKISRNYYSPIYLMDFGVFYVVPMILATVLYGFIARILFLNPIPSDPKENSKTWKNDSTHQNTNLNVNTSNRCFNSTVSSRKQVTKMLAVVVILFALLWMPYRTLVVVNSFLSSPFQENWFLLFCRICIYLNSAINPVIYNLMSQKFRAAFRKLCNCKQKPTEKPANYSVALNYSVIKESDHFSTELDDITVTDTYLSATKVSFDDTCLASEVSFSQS
Nuclear receptor subfamily 1 group I member 2 (Rattus norvegicus), sequence (Q9R1A7 whole entry, looked up): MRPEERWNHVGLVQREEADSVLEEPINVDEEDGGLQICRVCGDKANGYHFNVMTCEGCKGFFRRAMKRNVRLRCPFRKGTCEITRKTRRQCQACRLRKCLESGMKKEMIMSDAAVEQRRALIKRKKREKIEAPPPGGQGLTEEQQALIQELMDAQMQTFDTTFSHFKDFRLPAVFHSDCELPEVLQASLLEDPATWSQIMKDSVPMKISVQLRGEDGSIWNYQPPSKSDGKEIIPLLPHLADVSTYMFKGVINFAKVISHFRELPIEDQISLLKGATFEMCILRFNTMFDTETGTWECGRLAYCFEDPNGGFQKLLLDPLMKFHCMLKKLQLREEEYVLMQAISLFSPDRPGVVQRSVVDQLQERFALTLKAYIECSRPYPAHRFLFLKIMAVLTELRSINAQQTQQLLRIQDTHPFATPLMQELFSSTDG

CC(C)=CCOc1ccc(/C=C/C(=O)c2ccc(OCC=C(C)C)cc2OCC(=O)O)cc1
active: Potency [3] 26.6 µM
inactive: Potency [1] | Potency [2] | Potency [4] | Potency [5] | Potency [6] | Potency [7] | Potency [8] | Potency [9] | Potency [10] | Potency [11] | Potency [12] | Potency [13] | Potency [14] | max activation [15] -3.35%

Cc1onc(-c2c(Cl)cccc2Cl)c1C(=O)N[C@@H]1C(=O)N2[C@@H]1SC(C)(C)[C@@H]2C(=O)O
inactive: Potency [1] | Potency [2] | Potency [3] | Potency [4] | Potency [5] | Potency [6] | Potency [7] | Potency [16] | Potency [8] | Potency [9] | Potency [10] | Potency [17] | Potency [12] | Potency [13] | Potency [14]

C/C=C(\C)C(=O)OCc1ccccc1
inactive: Potency [1] | Potency [2] | Potency [3] | Potency [4] | Potency [5] | Potency [6] | Potency [7] | Potency [16] | Potency [10] | Potency [17] | Potency [12] | Potency [13] | Potency [14] | Potency [18]

CSc1ccc(C(=O)c2[nH]c(=O)[nH]c2C)cc1
inactive: Potency [1] | Potency [2] | Potency [3] | Potency [4] | Potency [5] | Potency [6] | Potency [7] | Potency [16] | Potency [10] | Potency [11] | Potency [17] | Potency [12] | Potency [13] | Potency [14] | Potency [18]

CCCCN(CCCC)C(=O)N(CCCC)CCCC
inactive: Potency [1] | Potency [2] | Potency [3] | Potency [4] | Potency [5] | Potency [6] | Potency [16] | Potency [10] | Potency [17] | Potency [12] | Potency [13] | Potency [14]

CCC(N)(CO)CO
inactive: Potency [1] | Potency [2] | Potency [3] | Potency [4] | Potency [5] | Potency [6] | Potency [16] | Potency [8] | Potency [10] | Potency [11] | Potency [17] | Potency [12] | Potency [13] | Potency [14] | Potency [18]

COC(=O)c1cc(Cl)ccc1OC
inactive: Potency [1] | Potency [2] | Potency [3] | Potency [4] | Potency [5] | Potency [6] | Potency [7] | Potency [16] | Potency [8] | Potency [9] | Potency [10] | Potency [11] | Potency [17] | Potency [13] | Potency [14]

Cc1ccc(O)c(C(C)(C)C)c1
inactive: Potency [1] | Potency [2] | Potency [3] | Potency [4] | Potency [5] | Potency [6] | Potency [7] | Potency [16] | Potency [10] | Potency [13] | Potency [14] | Potency [18]
active: Potency [11] 61 µM

CNC(=O)c1ccccc1
inactive: Potency [1] | Potency [2] | Potency [3] | Potency [4] | Potency [5] | Potency [6] | Potency [7] | Potency [16] | Potency [8] | Potency [9] | Potency [10] | Potency [11] | Potency [17] | Potency [12] | Potency [13] | Potency [14]

COC(=O)C1=C(C)NC(C)=C(C(=O)OCCc2ccc(N3CCN(C(c4ccccc4)c4ccccc4)CC3)cc2)C1c1cccc([N+](=O)[O-])c1 (configuration not stated)
inactive: Potency [1] | Potency [2] | Potency [3] | Potency [4] | Potency [5] | Potency [6] | Potency [7] | Potency [16] | Potency [10] | Potency [11] | Potency [12] | Potency [13] | Potency [14] | Potency [18]

Cc1cccc(S(=O)(=O)O)c1C
inactive: Potency [1] | Potency [2] | Potency [3] | Potency [4] | Potency [5] | Potency [6] | Potency [16] | Potency [8] | Potency [9] | Potency [10] | Potency [11] | Potency [12] | Potency [13] | Potency [14] | Potency [18]

CCCC(C)c1ccccc1O (configuration not stated)
inactive: Potency [1] | Potency [2] | Potency [3] | Potency [4] | Potency [5] | Potency [6] | Potency [7] | Potency [16] | Potency [8] | Potency [10] | Potency [12] | Potency [13] | Potency [14] | Potency [18]

Cc1nc(-c2ccc3c(c2)CCN(CCC2CCC(NC(=O)/C=C/c4ccc(F)cc4)CC2)CC3)no1 (configuration not stated)
active: Potency [17] 6.87 µM
inactive: Potency [1] | Potency [2] | Potency [3] | Potency [4] | Potency [5] | Potency [6] | Potency [7] | Potency [16] | Potency [8] | Potency [9] | Potency [10] | Potency [11] | Potency [13] | Potency [14] | Potency [18]

COc1cccc(N)c1
active: Potency [17] 24.5 µM
inactive: Potency [1] | Potency [2] | Potency [3] | Potency [4] | Potency [5] | Potency [6] | Potency [16] | Potency [8] | Potency [9] | Potency [11] | Potency [12] | Potency [13]

COc1cc(-c2ccc(N=C=O)c(OC)c2)ccc1N=C=O
inactive: Potency [1] | Potency [2] | Potency [3] | Potency [4] | Potency [5] | Potency [6] | Potency [7] | Potency [16] | Potency [8] | Potency [9] | Potency [10] | Potency [17] | Potency [12] | Potency [13] | Potency [14]
